The panel holds about 83,000 compounds, 20% with a hit somewhere; the sample as a whole holds those more often.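 Results are percent growth after 48 hours of single-concentration exposure. 100 means growth as in untreated cells, lower positive values show inhibition; negative values down to -100 show cell death.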 A number with no mark means an inactive call. The source made the active and inactive calls. The calls were made as follows: active = growth percent below 10; inactive = the rest.

Some test systems named below: RPMI-8226 leukemia; OVCAR-8 ovarian; OVCAR-5 ovarian; OVCAR-4 ovarian; SK-OV-3 ovarian; IGROV1 ovarian; OVCAR-3 ovarian; HS 578T breast; NCI/ADR-RES ovarian; T-47D breast; BT-549 breast; MDA-MB-435 melanoma; SW-620 colon; MCF7 breast; HCT-116 colon; HCC-2998 colon; KM12 colon.
What all share (test): NCI-60 one-dose screen, 48 h (100 = growth as untreated, 0 = no growth, -100 = all killed)
What all share (conditions): 10 µM unless noted

As to `O=C(O)CCNC1CCCCC1`, the growth was 96.3% with RPMI-8226 leukemia; 99.9% with OVCAR-8 ovarian; 86% in the test on OVCAR-5 ovarian; 103% in the test with OVCAR-4 ovarian; 101% with SK-OV-3 ovarian; 105% in the test with IGROV1 ovarian. Also, the growth with OVCAR-3 ovarian was 108%; with HS 578T breast, 96.6%; in the test on NCI/ADR-RES ovarian, 93.1%; in the test on T-47D breast it was 104%; in the test with BT-549 breast, 99.6%; in the test with MDA-MB-435 melanoma, 117%. In addition, the growth in the test with SW-620 colon was 101%; in the test on MCF7 breast it was 87.5%; in the test with HCT-116 colon, 92.6%; in the test with HCC-2998 colon it was 86.4%; with KM12 colon it was 99.7%.
`C1=CC2=CC=C3C=CC=C4C(c5nc6c7ccccc7c7ccccc7c6[nH]5)=CC(=C1)C2C34` (stereo not drawn): the growth in the test on RPMI-8226 leukemia is 89.5%; with OVCAR-8 ovarian, 97.7%; in the test on OVCAR-5 ovarian it was 115%; with OVCAR-4 ovarian, 119%; with SK-OV-3 ovarian, 93.9%; with IGROV1 ovarian, 86.8%. The growth in the test on OVCAR-3 ovarian is 93.4%; in the test on HS 578T breast it was 93.9%; with NCI/ADR-RES ovarian, 92.9%; in the test with T-47D breast, 60%; in the test on BT-549 breast, 97.3%; in the test with MDA-MB-435 melanoma it was 99.9%. Besides, the growth was 98.3% in the test with SW-620 colon; 76.9% with MCF7 breast; 83.3% with HCT-116 colon; 111% with HCC-2998 colon; 86.5% in the test on KM12 colon.
For the molecule `Nc1ccc(C(=O)Nc2cccc(C(=O)Nc3ccc4c(O)c(N=Nc5ccc(N=Nc6ccc(S(=O)(=O)O)cc6)cc5)c(S(=O)(=O)O)cc4c3)c2)cc1`, the growth is 103% in the test on RPMI-8226 leukemia; 110% in the test on OVCAR-8 ovarian; 106% in the test with OVCAR-5 ovarian; 101% in the test on OVCAR-4 ovarian; 101% in the test with SK-OV-3 ovarian; 102% in the test with IGROV1 ovarian. Further, the growth in the test on OVCAR-3 ovarian was 107%; with HS 578T breast, 106%; with NCI/ADR-RES ovarian, 99.2%; in the test with T-47D breast, 108%; with BT-549 breast, 111%; in the test with MDA-MB-435 melanoma, 106%. Also, the growth in the test on SW-620 colon is 105%; with MCF7 breast it was 94.8%; in the test with HCT-116 colon it was 91.8%; in the test on HCC-2998 colon, 98%; in the test on KM12 colon, 104%.
As to `O=[N+]([O-])c1cccc(CN(Cc2cccc([N+](=O)[O-])c2O)c2ccccc2)c1O`, the growth with RPMI-8226 leukemia was 59.8%; in the test on OVCAR-8 ovarian it was 83.2%; in the test with OVCAR-5 ovarian, 76.5%; in the test with OVCAR-4 ovarian it was 68%; in the test on SK-OV-3 ovarian, 86.4%; with IGROV1 ovarian, 60.4%. Besides, the growth with OVCAR-3 ovarian was 88.9%; in the test on HS 578T breast, 94.6%; with NCI/ADR-RES ovarian, 76%; in the test with T-47D breast it was 70.8%; in the test with BT-549 breast, 88.9%; with MDA-MB-435 melanoma it was 91.4%. Further, the growth in the test on SW-620 colon was 56.9%; in the test on MCF7 breast, 84.8%; with HCT-116 colon, 15.7%; in the test with HCC-2998 colon, 67.1%; in the test with KM12 colon, 88.5%.
For the molecule `COC(=O)[C@]1(C)CCC[C@]2(C)[C@H]3C[C@H]4C(C(C)C)=C[C@]3(CC[C@H]21)[C@@H]1C(=O)N(CCC#N)C(=O)[C@@H]14`, the growth is 62% with RPMI-8226 leukemia; 85.5% in the test with OVCAR-8 ovarian; 116% in the test on OVCAR-5 ovarian; 71.7% in the test on OVCAR-4 ovarian; 98.8% in the test on SK-OV-3 ovarian; 86.2% with IGROV1 ovarian. For the same molecule, the growth with OVCAR-3 ovarian is 88.9%; with HS 578T breast, 89.4%; in the test with NCI/ADR-RES ovarian it was 84.4%; in the test on T-47D breast, 69.9%; in the test on BT-549 breast, 59.5%; in the test with MDA-MB-435 melanoma it was 86.5%. The growth with SW-620 colon is 89.9%; in the test on MCF7 breast, 72.2%; in the test with HCT-116 colon, 70.8%; with HCC-2998 colon, 94.1%; in the test on KM12 colon, 82.7%.
For the molecule `Cc1cccc2nc3c(n12)C(=O)C(=O)c1ccccc1-3`, the growth was 44.9% in the test on RPMI-8226 leukemia; 46.9% with OVCAR-8 ovarian; 104% with OVCAR-5 ovarian; 83.1% in the test on OVCAR-4 ovarian; 79.5% in the test on SK-OV-3 ovarian; 44.7% in the test with IGROV1 ovarian. In addition, the growth was 54% in the test with OVCAR-3 ovarian; 75.2% in the test with HS 578T breast; 50.3% with NCI/ADR-RES ovarian; 62.5% in the test on T-47D breast; 78.6% with BT-549 breast; -86% (active) in the test with MDA-MB-435 melanoma. Further, the growth in the test with SW-620 colon was 79.4%; with MCF7 breast, 47.9%; in the test on HCT-116 colon, 38.7%; in the test with HCC-2998 colon it was 115%; with KM12 colon, 90.6%.
Consider `Fc1ccc(N/N=C/c2ccc(-n3cccn3)cc2)cc1`, for which the growth in the test with RPMI-8226 leukemia was 97.7%; in the test on OVCAR-8 ovarian it was 101%; with OVCAR-5 ovarian, 112%; in the test on OVCAR-4 ovarian it was 95.6%; with SK-OV-3 ovarian, 84.6%; in the test on IGROV1 ovarian it was 78.3%. Besides, the growth in the test with OVCAR-3 ovarian is 93.6%; in the test with HS 578T breast it was 108%; in the test with NCI/ADR-RES ovarian, 87.6%; in the test on T-47D breast, 86.1%; in the test on BT-549 breast, 92.2%; with MDA-MB-435 melanoma, 95.2%. In addition, the growth in the test with SW-620 colon is 79.6%; with MCF7 breast, 77%; in the test with HCT-116 colon, 91.9%; with HCC-2998 colon, 97.5%; with KM12 colon, 80.1%.
As to `c1cc(CNC23CC4CC(CC(C4)C2)C3)cc(C[N+](Cc2cccc(CNC34CC5CC(CC(C5)C3)C4)c2)(Cc2cccc(CNC34CC5CC(CC(C5)C3)C4)c2)Cc2cccc(CNC34CC5CC(CC(C5)C3)C4)c2)c1` (stereo not drawn), the growth in the test with RPMI-8226 leukemia was -11.6% [42 µM] (active); in the test with OVCAR-8 ovarian, 7.24% [42 µM] (active); in the test on OVCAR-5 ovarian, 7.78% [42 µM] (active); with OVCAR-4 ovarian, 29.5% [42 µM]; in the test on SK-OV-3 ovarian, 61.9% [42 µM]; in the test on IGROV1 ovarian, 10.9% [42 µM]. Further, the growth with OVCAR-3 ovarian is -26.9% [42 µM] (active); with HS 578T breast, 58.2% [42 µM]; with NCI/ADR-RES ovarian, 21.5% [42 µM]; in the test with T-47D breast, 24% [42 µM]; with BT-549 breast it was 24.5% [42 µM]; in the test on MDA-MB-435 melanoma, 11.3% [42 µM]. Moreover, the growth in the test with SW-620 colon was 20.6% [42 µM]; with MCF7 breast, 2.14% [42 µM] (active); in the test with HCT-116 colon it was -3.55% [42 µM] (active); in the test on HCC-2998 colon it was 34.3% [42 µM]; in the test on KM12 colon, 25.8% [42 µM].
As for `Cc1c(Cl)cccc1NC(=O)c1sc2nc3c(cc2c1N)CCCCC3`, the growth in the test on RPMI-8226 leukemia is 22.2%; with OVCAR-8 ovarian, 31.5%; with OVCAR-5 ovarian it was 58.3%; with OVCAR-4 ovarian, 59.2%; in the test with SK-OV-3 ovarian, 47.8%; with IGROV1 ovarian it was 54.9%. Also, the growth is -3.42% (active) in the test with OVCAR-3 ovarian; 38% in the test on HS 578T breast; 19.7% in the test on NCI/ADR-RES ovarian; 44% in the test with T-47D breast; 48.7% in the test with BT-549 breast; -0.269% (active) in the test with MDA-MB-435 melanoma. Besides, the growth is 25.3% in the test with SW-620 colon; 20.8% with MCF7 breast; 32.3% in the test on HCT-116 colon; 55.7% with HCC-2998 colon; 24.7% in the test on KM12 colon.
